Measurements from PubChem BioAssay (Tox21).
Where “and” joins values, the source holds several entries; their conditions need not be identical. Equal values may be shown once. Inconclusive results are not listed. Where a call stands in place of a potency, no number is given. Calls of active or inactive are those of the source. Calls follow the shape of the dose curve; as a rule, active = well fitted curve in the direction sought with a large enough effect in the repeat runs; inconclusive = weak or mixed curves; inactive = no such curve, though single readings can be large; an effect the other way counts as inactive or inconclusive.

Key:
[1] = qHTS RealTime-Glo MT Cell Viability Assay in HepG2 cells - 40 hour (AID 1224870); also: nearly all actives have a fitted effect of over 50% in size
Outline: (§1)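 HepG2 cells (600/well) mixed with RealTime-Glo MT reagent, settled 5 h at 37 C/5% CO2 before compound addition. Nonlytic NanoLuc luminescence from viable-cell prosubstrate reduction read repeatedly during 40 h treatment at 37 C.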

[2] = A CellTox Green Cytotoxicity Assay to monitor cytotoxicity in HEK293 cells - 40 hour (AID 1224871); also: nearly all actives have a fitted effect of over 45% in size
Outline: (§2)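 Real-time, in one plate: 600 HEK293 cells/well with dead-cell DNA dye, pinned compound after 5 h, 37 C incubation over 40 h; viable cells give no appreciable fluorescence.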

[3] = qHTS RealTime-Glo MT Cell Viability Assay in HEK293 cells - 16 hour (AID 1224872); also: top concentration of the series differs between compounds; nearly all actives have a fitted effect of over 50% in size
Outline: (§3)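 Assay medium contained NanoLuc luciferase plus cell-permeant prosubstrate, added with HEK293 cells at 600 cells/well. After 5 h at 37 C/5% CO2 compounds were added; plates stayed at 37 C for 40 h with serial luminescence reads.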

[4] = qHTS RealTime-Glo MT Cell Viability Assay in HepG2 cells - 8 hour (AID 1224873); also: nearly all actives have a fitted effect of over 55% in size
Outline: as §1

[5] = qHTS RealTime-Glo MT Cell Viability Assay in HEK293 cells - 40 hour (AID 1224874); conditions: RealTime-Glo luminescence; max response: active compounds read low; also: nearly all actives have a fitted effect of over 50% in size
Outline: (§4)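 Kinetic, non-lysing viability readout. Seed HEK293 (600/well) with reagent, incubate 5 h at 37 C/5% CO2, pin 23 nL compound in DMSO, incubate at 37 C, read luminescence at 0, 8, 16, 24, 32, 40 h.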

[6] = A CellTox Green Cytotoxicity Assay to monitor cytotoxicity in HEK293 cells - 24 hour (AID 1224875); also: series mostly up to about 77 µM; nearly all actives have a fitted effect of over 45% in size
Outline: as §2

[7] = A CellTox Green Cytotoxicity Assay to monitor cytotoxicity in HepG2 cells - 16 hour (AID 1224876); also: nearly all actives have a fitted effect of over 45% in size
Outline: (§5)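 Cytotoxicity was tracked as dead-cell DNA fluorescence in HepG2 cells treated with test compounds at 37 C; each time-point value comes from one kinetic series spanning 0, 8, 16, 24, 32 and 40 h.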

[8] = qHTS RealTime-Glo MT Cell Viability Assay in HepG2 cells - 32 hour (AID 1224877); also: nearly all actives have a fitted effect of over 55% in size
Outline: (§6)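 qHTS, HepG2, 600 cells/well, RealTime-Glo (NanoLuc + prosubstrate) added with cells; 5 h preincubation; DMSO compound addition; 37 C; luminescence at 0/8/16/24/32/40 h.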

[9] = A CellTox Green Cytotoxicity Assay to monitor cytotoxicity in HepG2 cells - 24 hour (AID 1224878); also: nearly all actives have a fitted effect of over 45% in size
Outline: as §5

[10] = A CellTox Green Cytotoxicity Assay to monitor cytotoxicity in HepG2 cells - 40 hour (AID 1224879); also: nearly all actives have a fitted effect of over 40% in size
Outline: as §5

[11] = qHTS RealTime-Glo MT Cell Viability Assay in HEK293 cells - 0 hour (AID 1224880); also: nearly all actives have a fitted effect of over 45% in size; also: potency is read from the fitted curve at half-maximal effect
Outline: as §4

[12] = A CellTox Green Cytotoxicity Assay to monitor cytotoxicity in HEK293 cells - 32 hour (AID 1224881); also: nearly all actives have a fitted effect of over 40% in size
Outline: as §2

[13] = A CellTox Green Cytotoxicity Assay to monitor cytotoxicity in HepG2 cells - 0 hour (AID 1224882); also: nearly all actives have a fitted effect of over 35% in size
Outline: as §5

[14] = A CellTox Green Cytotoxicity Assay to monitor cytotoxicity in HepG2 cells - 32 hour (AID 1224883); also: nearly all actives have a fitted effect of over 50% in size
Outline: as §5

[15] = A CellTox Green Cytotoxicity Assay to monitor cytotoxicity in HEK293 cells - 8 hour (AID 1224884); also: nearly all actives have a fitted effect of over 35% in size
Outline: as §2

[16] = qHTS RealTime-Glo MT Cell Viability Assay in HepG2 cells - 16 hour (AID 1224885); also: nearly all actives have a fitted effect of over 50% in size
Outline: as §6

[17] = qHTS RealTime-Glo MT Cell Viability Assay in HEK293 cells - 24 hour (AID 1224886)
Outline: as §3

[18] = qHTS RealTime-Glo MT Cell Viability Assay in HEK293 cells - 8 hour (AID 1224887)
Outline: as §4

[19] = A CellTox Green Cytotoxicity Assay to monitor cytotoxicity in HEK293 cells - 16 hour (AID 1224888); also: nearly all actives have a fitted effect of over 35% in size
Outline: as §2

[20] = qHTS RealTime-Glo MT Cell Viability Assay in HepG2 cells - 0 hour (AID 1224889); also: nearly all actives have a fitted effect of over 50% in size; also: potency is read from the fitted curve at half-maximal effect
Outline: as §6

Structure (SMILES)	Potency [1]	Potency [2]	Potency [3]	Potency [4]	max response [5]	Potency [6]	Potency [7]	Potency [8]	Potency [9]	Potency [10]	Potency [11]	Potency [12]	Potency [13]	Potency [14]	Potency [15]	Potency [16]	Potency [17]	Potency [18]	Potency [19]	Potency [20]
CCN(CC)C(=O)/C(Cl)=C(\C)OP(=O)(OC)OC	inactive	inactive	inactive	inactive	-0.126% (inactive) and -1.25% (inactive)	inactive	inactive	inactive	inactive	inactive	inactive	inactive	inactive	inactive	inactive	inactive	inactive	inactive	inactive	inactive
CCOP(=S)(OCC)O/N=C(\C#N)c1ccccc1	inactive	inactive	inactive	inactive	6.15% (inactive) and 1.47% (inactive)	inactive	inactive	inactive	inactive	inactive	inactive	inactive	inactive	inactive	inactive	inactive	inactive	inactive	inactive	inactive
CCN(N=O)C(N)=O	inactive	inactive	inactive	inactive	4.37% (inactive) and -1.44% (inactive)	inactive	inactive	inactive	inactive	inactive	inactive	inactive	inactive	inactive	inactive	inactive	inactive	inactive	inactive	inactive
Nc1c(Cl)cc([N+](=O)[O-])cc1Cl	inactive	inactive	inactive	inactive	-14.9% (inactive)	inactive	inactive	inactive	inactive	inactive	inactive	inactive	inactive	inactive	inactive	inactive	inactive	inactive	inactive	inactive
CC(C)c1ccc(CO)cc1	inactive	inactive	inactive	inactive	0.21% (inactive) and 0.88% (inactive)	inactive	inactive	inactive	inactive	inactive	inactive	inactive	inactive	inactive	inactive	inactive	inactive	inactive	inactive	inactive
CCOc1cc(C=O)ccc1O	inactive	inactive	inactive	inactive	4.96% (inactive) and 4.75% (inactive)	inactive	inactive	inactive	inactive	inactive	inactive	inactive	inactive	inactive	inactive	inactive	inactive	inactive	inactive	inactive
CCCCCCCCCCCOC(=O)c1ccccc1C(=O)OCCCCCCCCCCC	inactive	inactive	inactive	inactive	1.36% (inactive) and 2.6% (inactive)	inactive	inactive	inactive	inactive	inactive	inactive	inactive	inactive	inactive	inactive	inactive	inactive	inactive	inactive	inactive
CCN(CC)C(=O)SCc1ccc(Cl)cc1	inactive	inactive	inactive	inactive	-8.77% (inactive) and 0.16% (inactive)	inactive	inactive	inactive	inactive	inactive	inactive	inactive	inactive	inactive	inactive	inactive	inactive	inactive	inactive	inactive
CNC(=O)Oc1cccc2c1OC(C)(C)O2	inactive	inactive	inactive	inactive	-0.755% (inactive) and 5.29% (inactive)	inactive	inactive	inactive	inactive	inactive	inactive	inactive	inactive	inactive	inactive	inactive	inactive	inactive	inactive	inactive
O=c1oc2ccccc2c(O)c1C(CC(O)c1ccc(-c2ccc(Br)cc2)cc1)c1ccccc1 (stereo not given)	inactive	inactive	inactive	inactive	-3.76% (inactive) and 7.1% (inactive)	inactive	inactive	inactive	inactive	inactive	18.4 µM (active) and 12 µM (active)	inactive	inactive	inactive	inactive	inactive	inactive	inactive	inactive	20.7 µM (active) and 21.3 µM (active)
